Molecules are shown by their SMILES. Records with an inconclusive call do not appear. Calls of active or inactive are those of the source. Unless noted, the call rests on the fitted dose curve; in most records, active means well fitted curve in the direction sought with a large enough effect; inconclusive means small, poorly fitted or top-dose-only effect, or another doubt; inactive means no such curve, though single readings can be large; an effect the other way counts as inactive or inconclusive.

Assay [1] in a line: High Content Imaging Cell-Based qHTS for Inhibitors of the mTORC1 Signaling Pathway in MEF (Tsc2-/-, p53-/-) Cells (AID 2666).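 Further: percent of cells scored positive for phospho-rpS6 Ser235/236 immunostaining by imaging.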 The gist of the method: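 Cells were plated, dosed with compound after 24 hrs, and incubated another 24 hrs at 37 degree Celsius. Fixed cells were immunostained for phospho-rpS6 Ser235/236 and counterstained, and the normalized signal was scored as % active cells against rapamycin and DMSO controls.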
Background: Quantitative high-throughput screening tests each substance at several concentrations.

Assay [2] can be described thus: High Content Imaging Cell-Based qHTS for Inhibitors of the mTORC1 Signaling Pathway in MEF Cells (AID 2667).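 Further: Tsc2-/- p53-/- MEFs stably re-expressing wild-type Tsc2 exposed 24 h; series mostly up to about 38 µM.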 The gist of the method:
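Immunofluorescence for rpS6 phosphorylation in MEFs of Tsc2-/-, p53-/- background rescued with WT Tsc2. Compound exposure lasted 24 hrs. Inhibition was scored against rapamycin-treated control wells.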

Assay [3] can be described thus: Cytometry Cell-Based qHTS for Inhibitors of the mTORC1 Signaling Pathway in MEF cells (AID 2668).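 Further: Tsc2-/- p53-/- mouse embryonic fibroblasts stably re-expressing wild-type Tsc2; percent cells positive for phospho-rpS6 Ser235/236 relative to propidium iodide stain; series mostly up to about 38 µM.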 The gist of the method: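 Tsc2-/-, p53-/- MEFs re-expressing WT Tsc2; cpd 24 hrs, 37 degree Celsius; PFA fix, Alexa-488 p-rpS6 (Ser235/236) Ab 2 hrs RT, PI counterstain; Acumen 488nm scan; p-S6/PI ratio → % positive cells; PI count = viability.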
Assay [4] is described as follows: Validation screen for small molecules that induce DNA re-replication in MCF 10A normal breast cells (AID 463097). Further: nearly all actives have a fitted effect of over 60% in size. The gist of the method:
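Image-based qHTS: normal breast cells are incubated with compound for 48 hr, stained with Hoechst, and scanned for total nuclear fluorescence. Compounds raising the fraction of nuclei with elevated DNA content count as re-replication inducers.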

In assay [5] the target is Ubiquitin carboxyl-terminal hydrolase 2 (Homo sapiens) (UniProt O75604). In words: qHTS Validation Assay for Inhibitors of Ubiquitin-specific Protease USP2a Using CHOP2 as the Reporter (AID 463106). The gist of the method: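 10nM USP2 core + cpd, 30min RT; add 25nM Ub-CHOP2/25nM substrate; 60min RT; FI 485/531nm. Buffer Tris pH 8.0, CaCl2, BME, CHAPS. Norm. to NEM = 100% inhibition; time-zero read flags fluorescent artifacts.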

The target in assay [6] is DNA polymerase III PolC-type (Bacillus subtilis (strain 168)) (UniProt P13267). In words: qHTS Validation Assay for the Inhibitors of DNA Replication in Gram-Positive Bacteria (AID 485295).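 Further: reconstituted holoenzyme with PolC plus beta clamp SSB and primase; PicoGreen fluorescence of double-stranded DNA made on primed circular M13 template; series mostly up to about 57 µM.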 In short, it runs like this: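 First, compound is mixed with the reconstituted replication complex and held at room temperature. Next, circular single-stranded M13Gori with nucleotides starts synthesis. Finally, PicoGreen in EDTA halts the reaction and stains double-stranded product for fluorescence reading.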

Assay [7] concerns the target Tumor susceptibility gene 101 protein (Homo sapiens) (UniProt Q99816). In words: qHTS Validation Assay for Iinhibitors of HIV-1 Budding by Blocking the Interaction of PTAP/TSG101 (AID 485342; calls by dose curve). In short, it runs like this:
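Binding of a FITC-tagged PTAP-motif peptide (50 nM) to the Tsg101 binding domain (10 uM) is monitored by fluorescence polarization. Compounds are pin-delivered before peptide addition, and incubation runs 20 min at room temperature.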

Assay [8] in a line: qHTS Validation Assay to Find Inhibitors of Chronic Active B-Cell Receptor Signaling (AID 485345; active means well fitted curve in the direction sought with a large enough effect in the main read-out, with a control signal flat, not every such curve was filed as active). In short, it runs like this: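 Read-out: ratio of filter-corrected green (IkappaBalpha fusion) to red (native) luciferase signal in doxycycline-induced TMD8 cells after 4 h at 37C. Titration spanned 46 uM–3 nM; Data were normalised to basal cells and 10 uM MG-132 wells.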
For assay [9], the target named is Beta-2 adrenergic receptor (Homo sapiens) (UniProt P07550). Put plainly: qHTS validation assay of beta-arrestin-biased ligands of beta2-adrenergic receptor (AID 485366). The gist of the method: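 Values derive from curve-fitted %Activity of a luminescent beta-arrestin recruitment reporter; compounds tested up to 46 microM on Tango cells for 18 hr at 37 degrees C, 5% CO2.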

A short description of assay [10]: Quantitative high throughput screen for delayed death inhibitors of the malarial parasite plastid, 96 hour incubation (AID 488745). Further: nearly all actives have a fitted effect of over 70% in size. Further: potency means the concentration at half of the fitted maximal effect. In short, it runs like this: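 Infected erythrocytes were added to compound in Albumax-supplemented RPMI 1640 at 0.1% parasitemia and 2% hematocrit (final), incubated 96 h at 37 C under 5% CO2, then luciferase reagent was added and luminescence measured.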

Assay [11] can be described thus: Quantitative high throughput screen for delayed death inhibitors of the malarial parasite plastid, 48 hour incubation (AID 488752). Further: nearly all actives have a fitted effect of over 65% in size. In short, it runs like this:
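Readout is firefly luciferase luminescence from a reporter integrated into the parasite genome, with lower signal taken as inhibited growth. Infected red cells (0.1% parasitemia, 2% hematocrit final) are cultured with compound for one 48 h cycle at 37 C.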

Assay [12] has as its target Thioredoxin reductase 1, cytoplasmic (Rattus norvegicus) (UniProt O89049). Put plainly: qHTS Assay for Substrates of Mammalian Selenoprotein Thioredoxin Reductase 1 (TrxR1) (AID 488772).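 Further: NADPH fluorescence in the first read after selenite addition and not the 8 min delta; series mostly up to about 57 µM; a drop in NADPH fluorescence below the no-compound background marks a TrxR1 substrate.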 The gist of the method:
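Quantitative HTS in Tris-HCl buffer at pH 7.5 with EDTA and Tween-20, using rat TrxR1, 400 uM NADPH and 400 uM selenite (final). A fall in initial NADPH fluorescence relative to background marked substrate behaviour.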

The target of assay [13] is Flap endonuclease 1 (Homo sapiens) (UniProt P39748). In words: qHTS Validation Assay for the Inhibitors of Human Flap endonuclease 1 (FEN1) (AID 488816). The gist of the method:
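Readings taken at 0 and 15 min after starting the reaction with 50 nM (final) substrate supplied the signal. Compounds had first sat with 10 nM FEN1 reagent for 15 min at room temperature. Values come from Hill-equation concentration-response fits.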

In assay [14] the target is M-phase phosphoprotein 8 (Homo sapiens) (UniProt Q99549). In words: qHTS Validation Assay for Inhibitors for MPP8 Chromodomain Interactions with Methylated Histone Tails (AID 488949).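 Further: 50 nM MPP8 with 50 nM peptide preformed then compounds added for 30 min; AlphaScreen signal from MPP8 chromodomain bound to biotinylated H3K9me3 peptide; top concentration of the series differs between compounds; nearly all actives have a fitted effect of over 55% in size.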 In short, it runs like this: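 50 nM MPP8 + 50 nM b-H3K9me3 peptide, PBS pH 7.4/0.01% Tween-20, 30 min RT; + cpd 30 min RT; + AlphaScreen donor/Ni-chelate acceptor beads 10 ug/mL final, 30 min dark; luminescence read.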

For assay [15], the target named is Chromobox protein homolog 1 (Homo sapiens) (UniProt P83916). In words: qHTS Validation Assay for Inhibitors of HP1-beta Chromodomain Interactions with Methylated Histone Tails (AID 488953). Further: nearly all actives have a fitted effect of over 50% in size. Further: potency means the concentration at half of the fitted maximal effect. In short, it runs like this:
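50 nM HP1-beta + 50 nM biotin-H3(1-18)K9me3, PBS pH 7.4, 0.01% Tween-20, 30 min RT; compound added, 30 min RT; AlphaScreen beads 10 ug/mL final, 30 min dark; luminescence read.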

The target of assay [16] is Methanococcus maripaludis chaperonin (MmCpn) (UniProt Q6LX38). In words: High-Throughput Screening for Modulators of Cytosolic Chaperonin Activity: MmCpn Primary Screen (AID 488978).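 Further: 50 nM MmCpn enzyme hydrolysing 30 µM ATP at 37 °C.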 The gist of the method:
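Steps: chaperonin 50 nM final; add compound, 5 min RT; start with ATP, 30 uM final; hold 10 min at 37C; add ADP Transcreener HTRF reagent, 5 min; read ex 320, em 590 and 665 nm.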

For assay [17], the target named is ATP-dependent 6-phosphofructokinase (Trypanosoma brucei brucei) (UniProt O15648). In words: qHTS Validation Assay to Find Inhibitors of T. brucei phosphofructokinase (AID 485368). In short, it runs like this: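 Enzyme reaction in triethanolamine buffer pH 8.0 with 5 mM MgCl2, 0.01% Tween20 and 0.1% BSA; PFK 1.25 nM, F6P 0.5 mM, ATP 0.1 mM, 45 min RT. ADP quantified by ADP-Glo.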

In assay [18] the target is Thioredoxin reductase 1, cytoplasmic (Rattus norvegicus) (UniProt O89049). Put plainly: qHTS Assay for Inhibitors of Mammalian Selenoprotein Thioredoxin Reductase 1 (TrxR1) (AID 488773).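 Further: drop in NADPH fluorescence over an 8 min run after selenite addition; series mostly up to about 57 µM; nearly all actives have a fitted effect of over 40% in size.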 The note with it: Potency: inhibition. The gist of the method: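 Steps: enzyme (90 nM) plus NADPH (400 uM final), 5 min at ~22 deg C; compound added, 15 min; selenite (400 uM final) added; fluorescence followed for 8 min. Concentration-response curves derived from the normalized delta values.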
Sequence of Thioredoxin reductase 1, cytoplasmic (Rattus norvegicus) (O89049 whole entry, looked up): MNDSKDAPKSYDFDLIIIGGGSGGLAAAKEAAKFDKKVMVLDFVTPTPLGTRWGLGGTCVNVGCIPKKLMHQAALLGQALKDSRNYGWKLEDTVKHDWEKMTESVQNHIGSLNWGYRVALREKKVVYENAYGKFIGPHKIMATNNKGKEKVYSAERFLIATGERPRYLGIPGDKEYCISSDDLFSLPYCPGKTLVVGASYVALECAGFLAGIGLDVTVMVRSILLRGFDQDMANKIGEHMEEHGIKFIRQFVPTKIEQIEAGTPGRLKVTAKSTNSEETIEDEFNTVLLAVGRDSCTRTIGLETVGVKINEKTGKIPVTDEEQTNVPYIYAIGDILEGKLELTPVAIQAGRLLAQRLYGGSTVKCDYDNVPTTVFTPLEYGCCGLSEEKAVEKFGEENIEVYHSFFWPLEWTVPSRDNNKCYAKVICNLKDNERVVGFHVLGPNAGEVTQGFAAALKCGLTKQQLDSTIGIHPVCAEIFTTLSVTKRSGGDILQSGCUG

Sequence of Tumor susceptibility gene 101 protein (Homo sapiens) (Q99816 whole entry, looked up, the tested form may be a part): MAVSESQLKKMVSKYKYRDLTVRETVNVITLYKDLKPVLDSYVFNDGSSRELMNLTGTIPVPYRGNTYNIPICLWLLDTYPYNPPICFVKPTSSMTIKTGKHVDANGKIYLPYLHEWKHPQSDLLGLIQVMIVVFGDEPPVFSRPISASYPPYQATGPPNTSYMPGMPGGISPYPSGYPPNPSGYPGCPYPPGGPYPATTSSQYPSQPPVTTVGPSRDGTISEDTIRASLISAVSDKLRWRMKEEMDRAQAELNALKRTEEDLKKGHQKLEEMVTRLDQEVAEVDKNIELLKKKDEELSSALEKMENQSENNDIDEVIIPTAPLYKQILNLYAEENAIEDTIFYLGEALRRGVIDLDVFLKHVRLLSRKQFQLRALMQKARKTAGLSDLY
Sequence of Ubiquitin carboxyl-terminal hydrolase 2 (Homo sapiens) (O75604 whole entry, looked up): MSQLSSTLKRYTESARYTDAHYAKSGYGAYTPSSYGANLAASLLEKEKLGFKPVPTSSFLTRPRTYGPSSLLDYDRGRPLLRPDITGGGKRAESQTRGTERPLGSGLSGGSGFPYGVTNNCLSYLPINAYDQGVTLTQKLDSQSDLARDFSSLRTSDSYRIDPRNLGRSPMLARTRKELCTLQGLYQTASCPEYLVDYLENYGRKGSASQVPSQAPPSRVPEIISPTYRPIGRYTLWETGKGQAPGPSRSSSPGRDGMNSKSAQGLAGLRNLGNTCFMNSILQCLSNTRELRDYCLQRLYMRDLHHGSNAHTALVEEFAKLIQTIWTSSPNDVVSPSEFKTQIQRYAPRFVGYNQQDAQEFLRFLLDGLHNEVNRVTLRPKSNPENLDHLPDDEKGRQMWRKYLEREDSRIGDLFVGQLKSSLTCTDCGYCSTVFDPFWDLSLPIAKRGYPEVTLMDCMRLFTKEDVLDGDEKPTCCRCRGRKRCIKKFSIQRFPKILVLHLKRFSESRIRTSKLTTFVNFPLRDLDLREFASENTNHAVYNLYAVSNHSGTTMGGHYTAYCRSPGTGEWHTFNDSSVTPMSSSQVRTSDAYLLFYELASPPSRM
Sequence of M-phase phosphoprotein 8 (Homo sapiens) (Q99549 whole entry, looked up): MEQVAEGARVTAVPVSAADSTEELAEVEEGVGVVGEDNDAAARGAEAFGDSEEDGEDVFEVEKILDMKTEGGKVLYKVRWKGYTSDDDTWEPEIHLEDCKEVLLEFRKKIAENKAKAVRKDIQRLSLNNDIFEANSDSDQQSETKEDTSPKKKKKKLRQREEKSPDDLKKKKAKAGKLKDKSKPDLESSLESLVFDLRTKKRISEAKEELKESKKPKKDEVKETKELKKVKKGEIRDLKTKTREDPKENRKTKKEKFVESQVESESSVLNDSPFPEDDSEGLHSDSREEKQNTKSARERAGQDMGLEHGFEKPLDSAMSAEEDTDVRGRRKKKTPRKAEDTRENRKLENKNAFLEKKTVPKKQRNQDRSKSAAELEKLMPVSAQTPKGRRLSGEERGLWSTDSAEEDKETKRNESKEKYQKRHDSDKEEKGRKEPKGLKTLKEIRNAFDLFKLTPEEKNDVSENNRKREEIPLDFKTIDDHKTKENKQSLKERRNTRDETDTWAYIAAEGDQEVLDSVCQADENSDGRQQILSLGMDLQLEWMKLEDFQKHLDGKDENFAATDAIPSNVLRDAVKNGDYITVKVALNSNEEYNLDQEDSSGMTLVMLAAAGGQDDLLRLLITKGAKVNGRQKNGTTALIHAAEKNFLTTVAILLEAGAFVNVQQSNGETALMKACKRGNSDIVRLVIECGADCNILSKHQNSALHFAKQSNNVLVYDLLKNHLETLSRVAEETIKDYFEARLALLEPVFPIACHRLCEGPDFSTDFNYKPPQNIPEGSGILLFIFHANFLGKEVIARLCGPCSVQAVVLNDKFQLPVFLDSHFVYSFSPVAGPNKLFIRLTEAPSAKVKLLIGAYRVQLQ
Sequence of Chromobox protein homolog 1 (Homo sapiens) (P83916 whole entry, looked up): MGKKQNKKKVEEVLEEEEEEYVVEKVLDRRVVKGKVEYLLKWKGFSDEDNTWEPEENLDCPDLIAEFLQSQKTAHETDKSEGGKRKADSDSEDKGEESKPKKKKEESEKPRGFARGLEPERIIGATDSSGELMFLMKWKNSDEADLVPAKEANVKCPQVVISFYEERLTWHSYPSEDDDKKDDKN
Sequence of Methanococcus maripaludis chaperonin (MmCpn) (Q6LX38 1-543): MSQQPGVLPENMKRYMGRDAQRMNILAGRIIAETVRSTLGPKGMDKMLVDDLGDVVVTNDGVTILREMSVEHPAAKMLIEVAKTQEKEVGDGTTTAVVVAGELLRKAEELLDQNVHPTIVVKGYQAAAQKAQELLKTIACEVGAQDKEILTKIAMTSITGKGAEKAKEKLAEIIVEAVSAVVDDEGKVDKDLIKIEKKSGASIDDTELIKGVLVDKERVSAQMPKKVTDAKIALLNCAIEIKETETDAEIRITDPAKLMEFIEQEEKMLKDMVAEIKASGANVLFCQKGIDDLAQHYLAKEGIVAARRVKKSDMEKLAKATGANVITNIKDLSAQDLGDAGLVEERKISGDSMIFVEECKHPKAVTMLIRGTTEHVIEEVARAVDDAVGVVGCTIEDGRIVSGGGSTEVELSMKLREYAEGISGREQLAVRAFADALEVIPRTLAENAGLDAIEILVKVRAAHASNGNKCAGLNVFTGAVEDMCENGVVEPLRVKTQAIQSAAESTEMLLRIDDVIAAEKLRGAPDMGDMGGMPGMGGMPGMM
Sequence of Flap endonuclease 1 (Homo sapiens) (P39748 whole entry, looked up): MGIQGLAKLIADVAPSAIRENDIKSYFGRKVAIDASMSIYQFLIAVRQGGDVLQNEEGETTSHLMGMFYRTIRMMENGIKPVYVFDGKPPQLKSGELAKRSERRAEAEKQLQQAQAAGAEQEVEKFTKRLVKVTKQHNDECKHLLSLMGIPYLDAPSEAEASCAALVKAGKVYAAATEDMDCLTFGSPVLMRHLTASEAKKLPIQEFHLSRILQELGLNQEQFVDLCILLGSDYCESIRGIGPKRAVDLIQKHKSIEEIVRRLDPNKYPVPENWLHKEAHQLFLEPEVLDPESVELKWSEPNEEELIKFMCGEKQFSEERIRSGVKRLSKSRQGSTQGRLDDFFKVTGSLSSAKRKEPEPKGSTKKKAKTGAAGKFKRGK
Sequence of DNA polymerase III PolC-type (Bacillus subtilis (strain 168)) (P13267 whole entry, looked up): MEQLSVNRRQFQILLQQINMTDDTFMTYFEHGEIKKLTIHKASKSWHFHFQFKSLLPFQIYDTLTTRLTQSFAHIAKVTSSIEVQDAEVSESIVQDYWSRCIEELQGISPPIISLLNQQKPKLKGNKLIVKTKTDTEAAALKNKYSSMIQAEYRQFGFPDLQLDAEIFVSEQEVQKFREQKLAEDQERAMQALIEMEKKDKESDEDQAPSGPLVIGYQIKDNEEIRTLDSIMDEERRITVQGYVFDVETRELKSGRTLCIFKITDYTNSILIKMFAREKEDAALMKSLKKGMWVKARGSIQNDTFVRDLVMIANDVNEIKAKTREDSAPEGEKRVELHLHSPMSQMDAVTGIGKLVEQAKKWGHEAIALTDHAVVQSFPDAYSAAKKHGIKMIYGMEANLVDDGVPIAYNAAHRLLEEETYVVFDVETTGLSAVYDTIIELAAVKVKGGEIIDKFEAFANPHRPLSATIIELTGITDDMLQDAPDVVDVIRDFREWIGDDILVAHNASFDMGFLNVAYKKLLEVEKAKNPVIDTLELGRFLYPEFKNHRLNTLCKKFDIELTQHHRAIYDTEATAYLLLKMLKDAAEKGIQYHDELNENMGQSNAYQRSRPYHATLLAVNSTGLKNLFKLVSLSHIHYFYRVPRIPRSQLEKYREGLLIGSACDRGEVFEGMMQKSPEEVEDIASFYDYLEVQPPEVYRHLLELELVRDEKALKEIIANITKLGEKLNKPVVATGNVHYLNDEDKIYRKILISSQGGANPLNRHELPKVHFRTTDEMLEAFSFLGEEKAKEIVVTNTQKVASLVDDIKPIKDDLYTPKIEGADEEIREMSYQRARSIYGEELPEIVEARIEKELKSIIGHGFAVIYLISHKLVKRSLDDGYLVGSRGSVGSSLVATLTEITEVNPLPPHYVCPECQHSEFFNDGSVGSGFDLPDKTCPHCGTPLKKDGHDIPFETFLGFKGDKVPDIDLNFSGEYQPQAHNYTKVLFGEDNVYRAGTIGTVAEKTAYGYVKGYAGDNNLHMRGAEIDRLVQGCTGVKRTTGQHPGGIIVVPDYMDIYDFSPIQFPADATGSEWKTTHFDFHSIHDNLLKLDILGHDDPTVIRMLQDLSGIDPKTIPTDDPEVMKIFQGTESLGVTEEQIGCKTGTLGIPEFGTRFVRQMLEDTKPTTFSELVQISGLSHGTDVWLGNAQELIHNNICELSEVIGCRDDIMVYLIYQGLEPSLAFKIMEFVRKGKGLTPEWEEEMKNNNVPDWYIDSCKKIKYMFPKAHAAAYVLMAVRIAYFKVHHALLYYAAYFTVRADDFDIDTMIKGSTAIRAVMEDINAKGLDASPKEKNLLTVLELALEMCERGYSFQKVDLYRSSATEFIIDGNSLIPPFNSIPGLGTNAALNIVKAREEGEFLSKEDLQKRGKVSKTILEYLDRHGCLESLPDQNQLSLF

For the molecule `Cc1nc(N=Nc2ccc(C(=O)O)cc2)c(COP(=O)(O)O)c(C=O)c1O`, the Potency result in assay [1], in assay [2], in [3], in [4], in assay [5] and in assay [6] was “inactive” in each case. For the same molecule, the Potency result in [10], in [11], in [13] and in assay [14] was “inactive” in each case. For the same molecule, the molecule was called inactive in assay [7], in assay [8], in assay [9], in assay [12] and in assay [16]. In [15], the Potency is 50.1 µM (active).

Take `CC(C)(C)NCC(O)COc1cccc2[nH]c(=O)[nH]c12` (centres undefined): the Potency result in assay [1], in assay [2], in assay [3], in assay [4], in assay [5] and in assay [6] was “inactive” each time. For the same molecule, the Potency result in assay [17], in [10], in assay [11], in assay [18], in assay [13] and in assay [15] was “inactive” in each case. Besides, the outcome in assay [7], in assay [8] and in assay [12] was inactive.

In the case of `CC(C)NCC(O)COc1ccc(CC(N)=O)cc1` (centres undefined), the Potency result in [1], in assay [2], in [3], in [4], in assay [5] and in assay [6] was “inactive” throughout. Further, the Potency entry in assay [10], in [18] and in [15] was “inactive” throughout. In addition, the call in assay [7], in assay [8] and in assay [16] was inactive.

For the molecule `CC[C@H](NC(=O)c1c(C)c(-c2ccccc2)nc2ccccc12)c1ccccc1`, the Potency entry in assay [1], in assay [2], in assay [3], in assay [4], in assay [5] and in assay [6] was “inactive” each time. For the same molecule, the Potency entry in assay [18], in assay [13], in assay [14] and in [15] was “inactive” in each case. The molecule was called inactive in assay [7], in [8], in [9] and in assay [16]. The Potency in assay [10] was 3.7 µM (active).

In the case of `COC(=O)[C@H](NC(=O)c1cc(-c2ccccc2)nc2ccccc12)c1ccccc1`, the Potency result in assay [1], in [2], in assay [3], in assay [4], in [5] and in [6] was “inactive” throughout. Moreover, the Potency entry in [17], in assay [10], in [11], in [18], in assay [13] and in [14] was “inactive” in each case. In addition, the Potency entry in [15] is “inactive”. In addition, the outcome in [7], in [9], in assay [12] and in assay [16] was inactive.

Consider `Oc1ccc(Cn2cc[nH]c2=S)cc1`, for which the Potency result in assay [1], in assay [2], in assay [3], in [4], in [5] and in [6] was “inactive” each time. The Potency entry in [10], in assay [11], in assay [18] and in assay [14] was “inactive” each time. The outcome in assay [7], in [8], in assay [9] and in [16] was inactive.
